We go through 39 compounds from the supplement of paper PMC10933113.

Where a name gives a salt, the structure may show the parent alone. ± gives the uncertainty stated by the source.

The test system of the assay is THP-1. Nature of the assay: CD54 surface expression induction over DMSO control (% over DMSO); higher = stronger dendritic cell activation. Conditions: exposure time: 24 h. The method, then: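 hCLAT-like CD54 and CD86 surface expression on THP1 cells after 24 h exposure at a single concentration (highest non-cytotoxic concentration, or 100-200 µM if not cytotoxic). Flow cytometry (iQue) was run on 5,000 live cells.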
With `CCS(=O)(=O)CCSP(=O)(OC)OC` [Demeton-S-methylsulphon] (10 µM), the “CD54 surface expression induction” value is -8.94 ± 5.5.
Turning to `O=[N+]([O-])c1cc([N+](=O)[O-])c2ccccc2c1` [1,3-Dinitronaphthalene] (200 µM), the “CD54 surface expression induction” value was determined as 3.83 ± 2.5.
Regarding `[CH3][Hg][Cl]` [Methyl mercuric (II) chloride] (10 µM), the “CD54 surface expression induction” value is 36.6 ± 5.5.
`O=C(CCl)c1ccccc1` [2-Chloroacetophenone] (100 µM): the “CD54 surface expression induction” value was 24.1 ± 11.
The result for `N#CCC#N` [Propanedinitrile] (199 µM) reads -2.75 ± 3; that for `O=C1C=CC(=O)c2ccccc21` (10 µM), 239 ± 45.
Next, `CC(C)Nc1ccc(Nc2ccccc2)cc1` [N-Isopropyl-N'-phenyl-p-phenylenediamine] (10 µM): 46.7 ± 2.8; `COc1ccc(C(c2ccc(OC)cc2)C(Cl)(Cl)Cl)cc1` [Methoxychlor] (200 µM): 27.4 ± 9.6.
The result for `NNCc1ccccc1` (100 µM) reads -19.4 ± 21; that for `CS/C(C)=N\OC(=O)N(C)SN(C)C(=O)O/N=C(\C)SC` [Thiodicarb] (10 µM), -6.62 ± 5; that for `CN1C[C@H](C(=O)N[C@]2(C)O[C@@]3(O)[C@@H]4CCCN4C(=O)[C@H](Cc4ccccc4)N3C2=O)C=C2c3cccc4[nH]cc(c34)C[C@H]21` [Ergotamine D-tartrate*] (79 µM), 228 ± 28.
On to `ClC1=C(Cl)C(Cl)(Cl)C(Cl)=C1Cl` [Hexachlorocyclopentadiene] (200 µM), for which the “CD54 surface expression induction” value amounted to 47.8 ± 5.2.
On to `CCC(C)(NC(=O)c1cc(Cl)c(C)c(Cl)c1)C(=O)CCl` (centres undefined) [Zoxamide] (10 µM), for which the “CD54 surface expression induction” value was 10.1 ± 25.
With `O=[N+]([O-])c1ccc(Oc2ccc(C(F)(F)F)cc2[N+](=O)[O-])cc1` [Fluorodifen] (10 µM), the “CD54 surface expression induction” value was -6.85 ± 4.5.
Turning to `c1ccc(Nc2ccc(Nc3ccccc3)cc2)cc1` [N,N'-Diphenyl-p-phenylenediamine] (200 µM), the “CD54 surface expression induction” value was -11.2 ± 11.
Consider `COc1ccc2[nH]cc(CCN(C(C)C)C(C)C)c2c1` [5-Methoxy-N,N-diisopropyltryptamine hydrochloride] (224.7 µM), for which the “CD54 surface expression induction” value was -7.18 ± 11.
In the case of `C[C@@H]1O[C@@H](O[C@H]2C[C@@H](O)[C@]3(CO)[C@H]4[C@H](O)C[C@]5(C)[C@@H](C6=CC(=O)OC6)CC[C@]5(O)[C@@H]4CC[C@]3(O)C2)[C@H](O)[C@H](O)[C@H]1O` [Ouabain] (10 µM), the “CD54 surface expression induction” value came out at 21.9 ± 10.
The result for `Cc1cc(C2CC2)nc(Nc2ccccc2)n1` [Cyprodinil] (200 µM) reads 2.24 ± 3.2; that for `CC(C)OC(=S)S` [Proxan-sodium] (10 µM), -6.19 ± 3; that for `c1ccc(-c2cccc(-c3ccccc3)c2)cc1` [1,1':3',1''-Terphenyl] (200 µM), -8.04 ± 5.3.
On to `COP(=S)(OC)Oc1ccc(SC)c(C)c1` [Fenthion] (100 µM), for which the “CD54 surface expression induction” value is -7.55 ± 5.7.
As for `CCNc1nc(NC(C)(C)C)nc(SC)n1` [Terbutryn] (100 µM), the “CD54 surface expression induction” value worked out at 1.12 ± 1.2.
Next, `O=C1OC(CCN2CCCCC2)OC1(c1ccccc1)c1ccccc1` (centres undefined) [Pipoxolan hydrochloride] (100 µM): 78.1 ± 22.
Next, `[OH-].c1cc[c]([Sn+]([c]2ccccc2)[c]2ccccc2)cc1` [Triphenyltin hydroxide] (10 µM): 54.7 ± 30; `COc1ccccc1N` [2-Methoxyaniline hydrochloride] (100 µM): 2.44 ± 0.25.
Next, `OCc1ccco1` [Furfuryl alcohol] (201 µM): 0.62 ± 1.6.
For `Cl/C=C\C[N+]12CN3CN(CN(C3)C1)C2` [Chloroallyl methenamine chloride] (10 µM), the “CD54 surface expression induction” value worked out at 3.14 ± 2.9.
Next, `CC(C)=CC1C(C(=O)OCc2coc(Cc3ccccc3)c2)C1(C)C` (centres undefined) [Resmethrin] (200 µM): 19.8 ± 10.
Next, `CC(COc1ccc(Oc2ccccc2)cc1)Oc1ccccn1` (centres undefined) [Pyriproxyfen] (200 µM): -4.39 ± 4.3; `CCCCNC(=O)OCC#CI` [Carbamic acid, butyl-, 3-iodo-2-propynyl ester] (10 µM): -5.33 ± 4.1.
The result for `N#C/C=C/C#N` [Fumaronitrile] (10 µM) reads -10.2 ± 27; that for `C=C1C[C@@H]2[C@H](CC[C@]3(C)C(=O)CC[C@@H]23)[C@@]2(C)C=CC(=O)C=C12` [Exemestane] (100 µM), -0.45 ± 0.02; that for `ClC1=C(Cl)C2(Cl)C3C(Cl)C(Cl)CC3C1(Cl)C2(Cl)Cl` (centres undefined) [Chlordane] (200 µM), 27.9 ± 0.29.
As to `[Cl][Cd][Cl]` [Cadmium II chloride] (200 µM), the “CD54 surface expression induction” value came out at 50.2 ± 4.8.
Next, `Cc1ccc(N=C=O)cc1N=C=O` [Toluene-2,4-diisocyanate] (100 µM): -17 ± 4.1; `Nc1ccc(Cl)cc1Cl` [2,4-Dichloroaniline] (200 µM): -7.56 ± 1.5; `c1ccc2c(c1)OCC(C1=NCCN1)O2` (centres undefined) [Idazoxan] (10 µM): -6.12 ± 5.1.
As for `CCOC(=O)NC(=S)Nc1ccccc1NC(=S)NC(=O)OCC` [Thiophanate] (100 µM), the “CD54 surface expression induction” value came out at 18.5 ± 4.7.
Turning to `C[C@]12CC[C@H](O)C[C@H]1CC[C@@H]1[C@@H]2C[C@@H](O)[C@]2(C)[C@@H](C3=CC(=O)OC3)CC[C@]12O` [Digoxigenin] (10 µM), the “CD54 surface expression induction” value worked out at 27.6 ± 4.9.
